# Assays:
# Assay in all cases: DAPPL (digital affinity profiling via proximity ligation, sequencing); 10 mM Tris-HCl pH 7.5, 50 mM NaCl, 1 mM DTT, 4% glycerol, room temperature, 30 min; GST-TFs on glutathione beads, 16-mer random dsDNA library, 0.1% formaldehyde crosslink after washing; high values mean tight binding
# FEV = biological target: T1, FEV (Homo sapiens, UniProt Q99581 1-238); details: protein: recombinant; tags: N-terminal GST; dsDNA, one strand shown
# T1 sequence: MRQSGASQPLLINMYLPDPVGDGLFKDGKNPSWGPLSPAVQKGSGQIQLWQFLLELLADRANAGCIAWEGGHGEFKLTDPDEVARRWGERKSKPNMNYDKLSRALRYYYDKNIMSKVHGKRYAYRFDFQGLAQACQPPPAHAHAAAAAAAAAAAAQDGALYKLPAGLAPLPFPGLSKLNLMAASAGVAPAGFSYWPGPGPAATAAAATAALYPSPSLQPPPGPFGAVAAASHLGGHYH
# How it was run: (§1)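 Sequencing on an Illumina NextSeq500 followed washing, crosslinking with 0.1% formaldehyde, proximity ligation (BsaI/T4 ligase, 1 h, 37 °C) and PCR amplification of pools that had been incubated for 30 min at room temperature with 200 nmole of a random double-stranded 16-mer DNA library in Tris/NaCl/DTT/glycerol buffer. Each pool held DNA-barcoded human transcription factors, expressed in yeast as GST fusions and captured on glutathione beads, plus a tag-only sample. Binding signal is a hexamer's read frequency for a factor divided by its frequency in the tag-only sample.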
# ETV5 = ETV5 (Homo sapiens, UniProt P41161 1-510); details: protein: recombinant; tags: N-terminal GST; dsDNA, one strand shown
# ETV5, sequence (P41161 whole entry): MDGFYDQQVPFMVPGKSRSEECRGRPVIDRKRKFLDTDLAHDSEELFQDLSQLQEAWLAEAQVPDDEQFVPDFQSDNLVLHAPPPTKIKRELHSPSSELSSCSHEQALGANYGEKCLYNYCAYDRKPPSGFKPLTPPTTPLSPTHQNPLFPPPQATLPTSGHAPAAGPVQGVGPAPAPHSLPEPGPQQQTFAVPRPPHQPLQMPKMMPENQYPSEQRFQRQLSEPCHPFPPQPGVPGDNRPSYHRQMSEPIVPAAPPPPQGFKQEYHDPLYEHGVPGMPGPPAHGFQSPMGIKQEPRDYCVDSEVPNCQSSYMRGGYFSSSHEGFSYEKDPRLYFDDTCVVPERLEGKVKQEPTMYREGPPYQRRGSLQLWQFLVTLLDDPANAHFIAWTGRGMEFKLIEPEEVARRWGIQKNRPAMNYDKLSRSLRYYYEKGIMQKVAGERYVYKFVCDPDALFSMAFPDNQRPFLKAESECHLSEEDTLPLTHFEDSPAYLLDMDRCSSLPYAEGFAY
# How it was run: as §1
# HSF1 = HSF1 (Homo sapiens, UniProt Q00613 1-529); details: protein: recombinant; tags: N-terminal GST; chain copies: 3; dsDNA, one strand shown
# HSF1, sequence (Q00613 whole entry): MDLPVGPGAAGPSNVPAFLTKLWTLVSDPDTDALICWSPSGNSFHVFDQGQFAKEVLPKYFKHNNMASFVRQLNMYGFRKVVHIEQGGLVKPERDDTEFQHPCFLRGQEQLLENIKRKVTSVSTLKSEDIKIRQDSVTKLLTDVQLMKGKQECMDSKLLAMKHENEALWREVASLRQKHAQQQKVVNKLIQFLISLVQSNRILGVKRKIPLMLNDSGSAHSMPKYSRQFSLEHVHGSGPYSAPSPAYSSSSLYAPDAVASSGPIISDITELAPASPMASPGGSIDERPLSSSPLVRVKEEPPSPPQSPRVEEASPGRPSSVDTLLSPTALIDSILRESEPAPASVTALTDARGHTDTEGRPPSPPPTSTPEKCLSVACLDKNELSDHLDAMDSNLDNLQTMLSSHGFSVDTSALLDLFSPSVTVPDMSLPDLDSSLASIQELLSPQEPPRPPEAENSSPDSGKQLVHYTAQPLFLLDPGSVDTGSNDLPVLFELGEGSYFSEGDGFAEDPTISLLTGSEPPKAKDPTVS
# How it was run: as §1
# SPIC = biological target: T2, SPIC (Homo sapiens, UniProt Q8N5J4 1-248); details: protein: recombinant; tags: N-terminal GST; dsDNA, one strand shown
# T2 sequence: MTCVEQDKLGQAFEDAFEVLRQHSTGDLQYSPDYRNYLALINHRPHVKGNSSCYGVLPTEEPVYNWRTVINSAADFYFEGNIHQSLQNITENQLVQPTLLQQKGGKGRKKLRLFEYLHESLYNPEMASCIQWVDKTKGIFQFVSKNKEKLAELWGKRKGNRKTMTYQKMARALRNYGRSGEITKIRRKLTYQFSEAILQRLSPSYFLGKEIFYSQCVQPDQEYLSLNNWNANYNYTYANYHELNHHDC
# How it was run: as §1
# ELF4 = ELF4 (Homo sapiens, UniProt Q99607 1-663); details: protein: recombinant; tags: N-terminal GST; dsDNA, one strand shown
# ELF4, sequence (Q99607 whole entry): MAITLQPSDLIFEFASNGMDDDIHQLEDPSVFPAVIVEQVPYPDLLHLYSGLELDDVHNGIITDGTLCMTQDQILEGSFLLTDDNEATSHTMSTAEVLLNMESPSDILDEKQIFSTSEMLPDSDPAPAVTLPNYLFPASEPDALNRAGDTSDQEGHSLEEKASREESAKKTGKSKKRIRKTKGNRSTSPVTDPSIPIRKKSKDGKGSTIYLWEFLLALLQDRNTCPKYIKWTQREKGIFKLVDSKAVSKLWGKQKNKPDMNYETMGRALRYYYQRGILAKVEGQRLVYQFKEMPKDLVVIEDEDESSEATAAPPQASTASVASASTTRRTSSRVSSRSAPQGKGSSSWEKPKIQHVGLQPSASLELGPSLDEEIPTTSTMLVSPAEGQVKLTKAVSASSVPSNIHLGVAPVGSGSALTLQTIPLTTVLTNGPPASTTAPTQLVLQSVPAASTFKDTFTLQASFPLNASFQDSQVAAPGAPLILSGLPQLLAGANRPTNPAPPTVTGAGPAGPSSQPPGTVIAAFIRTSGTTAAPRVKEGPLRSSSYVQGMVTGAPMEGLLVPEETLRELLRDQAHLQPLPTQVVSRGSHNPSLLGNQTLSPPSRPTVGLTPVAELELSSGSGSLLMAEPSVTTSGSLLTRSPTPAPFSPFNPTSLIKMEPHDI
# How it was run: as §1
# ELK4 = biological target: T3, ELK4 (Homo sapiens, UniProt P28324-2 1-405); details: protein: recombinant; tags: N-terminal GST; dsDNA, one strand shown
# T3 sequence: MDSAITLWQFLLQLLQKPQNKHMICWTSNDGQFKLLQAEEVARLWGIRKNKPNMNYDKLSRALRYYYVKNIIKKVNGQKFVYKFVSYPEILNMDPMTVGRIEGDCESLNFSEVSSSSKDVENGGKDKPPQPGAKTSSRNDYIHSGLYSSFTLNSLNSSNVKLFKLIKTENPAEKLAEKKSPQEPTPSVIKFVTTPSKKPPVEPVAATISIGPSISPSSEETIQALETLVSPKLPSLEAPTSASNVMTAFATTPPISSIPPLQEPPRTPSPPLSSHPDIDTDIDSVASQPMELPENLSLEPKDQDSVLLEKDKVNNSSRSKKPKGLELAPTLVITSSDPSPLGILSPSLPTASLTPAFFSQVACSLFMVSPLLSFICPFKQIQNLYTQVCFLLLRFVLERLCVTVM
# How it was run: as §1
# ETV2 = biological target: T4, ETV2 (Homo sapiens, UniProt O00321 1-342); details: protein: recombinant; tags: N-terminal GST; dsDNA, one strand shown
# T4 sequence: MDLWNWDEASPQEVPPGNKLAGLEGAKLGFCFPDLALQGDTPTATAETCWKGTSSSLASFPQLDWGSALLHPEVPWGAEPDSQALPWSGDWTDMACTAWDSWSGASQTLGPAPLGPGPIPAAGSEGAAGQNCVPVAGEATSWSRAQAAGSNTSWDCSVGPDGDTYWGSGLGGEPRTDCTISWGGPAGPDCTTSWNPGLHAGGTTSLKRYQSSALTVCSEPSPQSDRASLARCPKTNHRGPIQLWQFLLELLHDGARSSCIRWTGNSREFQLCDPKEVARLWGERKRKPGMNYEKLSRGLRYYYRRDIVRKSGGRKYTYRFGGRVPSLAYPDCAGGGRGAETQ
# How it was run: as §1
# ELF3 = biological target: T5, ELF3 (Homo sapiens, UniProt P78545 1-371); details: protein: recombinant; tags: N-terminal GST; dsDNA, one strand shown
# T5 sequence: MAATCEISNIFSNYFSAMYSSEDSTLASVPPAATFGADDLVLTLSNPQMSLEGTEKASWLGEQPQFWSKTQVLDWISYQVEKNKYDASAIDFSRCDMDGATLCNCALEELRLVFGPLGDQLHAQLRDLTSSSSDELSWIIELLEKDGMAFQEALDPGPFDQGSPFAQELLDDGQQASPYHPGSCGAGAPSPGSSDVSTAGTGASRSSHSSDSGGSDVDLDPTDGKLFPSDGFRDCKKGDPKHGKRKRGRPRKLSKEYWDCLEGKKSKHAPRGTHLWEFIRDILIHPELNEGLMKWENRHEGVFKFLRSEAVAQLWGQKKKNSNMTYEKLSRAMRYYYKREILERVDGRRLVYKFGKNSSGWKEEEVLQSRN
# How it was run: as §1
# CRX = CRX (Homo sapiens, UniProt O43186 1-299); details: protein: recombinant; tags: N-terminal GST; dsDNA, one strand shown
# CRX, sequence (O43186 whole entry): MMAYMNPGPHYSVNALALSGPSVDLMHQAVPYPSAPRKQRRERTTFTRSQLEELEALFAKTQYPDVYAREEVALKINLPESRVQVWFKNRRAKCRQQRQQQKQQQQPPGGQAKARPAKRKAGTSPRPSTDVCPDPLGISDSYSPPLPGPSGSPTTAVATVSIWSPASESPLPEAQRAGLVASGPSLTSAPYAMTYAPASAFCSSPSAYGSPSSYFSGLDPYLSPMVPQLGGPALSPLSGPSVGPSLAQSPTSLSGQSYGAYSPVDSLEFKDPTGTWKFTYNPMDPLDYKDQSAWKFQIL
# How it was run: as §1
# ETV1 = ETV1 (Homo sapiens, UniProt P50549 1-477); details: protein: recombinant; tags: N-terminal GST; dsDNA, one strand shown
# ETV1, sequence (P50549 whole entry): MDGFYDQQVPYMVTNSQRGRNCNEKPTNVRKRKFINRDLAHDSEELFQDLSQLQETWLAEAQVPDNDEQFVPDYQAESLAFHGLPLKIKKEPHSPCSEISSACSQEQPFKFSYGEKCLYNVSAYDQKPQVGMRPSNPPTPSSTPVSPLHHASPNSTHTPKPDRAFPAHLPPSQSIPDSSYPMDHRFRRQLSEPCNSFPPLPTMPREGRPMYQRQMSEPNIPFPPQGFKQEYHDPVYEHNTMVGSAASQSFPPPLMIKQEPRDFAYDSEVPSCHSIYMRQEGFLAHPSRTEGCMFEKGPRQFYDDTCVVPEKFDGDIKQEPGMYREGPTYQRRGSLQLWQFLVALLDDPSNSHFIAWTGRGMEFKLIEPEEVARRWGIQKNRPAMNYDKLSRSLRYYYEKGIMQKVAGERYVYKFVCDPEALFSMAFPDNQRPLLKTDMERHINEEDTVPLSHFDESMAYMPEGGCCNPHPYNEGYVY
# How it was run: as §1
# ERF = biological target: T6, ERF (Homo sapiens, UniProt P50548 1-548); details: protein: recombinant; tags: N-terminal GST; dsDNA, one strand shown
# T6 sequence: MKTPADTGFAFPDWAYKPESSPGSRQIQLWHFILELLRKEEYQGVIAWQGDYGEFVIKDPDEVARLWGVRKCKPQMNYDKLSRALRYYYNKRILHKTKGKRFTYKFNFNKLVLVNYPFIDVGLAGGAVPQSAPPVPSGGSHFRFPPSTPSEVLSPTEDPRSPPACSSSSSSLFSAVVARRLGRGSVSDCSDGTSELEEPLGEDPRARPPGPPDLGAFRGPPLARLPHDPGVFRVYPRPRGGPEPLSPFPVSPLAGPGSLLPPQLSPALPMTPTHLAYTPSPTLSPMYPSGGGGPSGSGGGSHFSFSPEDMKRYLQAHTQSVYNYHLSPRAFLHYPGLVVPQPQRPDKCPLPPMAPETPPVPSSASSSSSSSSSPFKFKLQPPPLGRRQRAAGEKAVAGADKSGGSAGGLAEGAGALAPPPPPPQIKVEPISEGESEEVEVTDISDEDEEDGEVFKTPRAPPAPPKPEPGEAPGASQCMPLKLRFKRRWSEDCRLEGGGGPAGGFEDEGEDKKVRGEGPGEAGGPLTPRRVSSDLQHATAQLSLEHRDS
# How it was run: as §1
# ETV3L = biological target: T7, ETV3L (Homo sapiens, UniProt Q6ZN32 1-361); details: protein: recombinant; tags: N-terminal GST; dsDNA, one strand shown
# T7 sequence: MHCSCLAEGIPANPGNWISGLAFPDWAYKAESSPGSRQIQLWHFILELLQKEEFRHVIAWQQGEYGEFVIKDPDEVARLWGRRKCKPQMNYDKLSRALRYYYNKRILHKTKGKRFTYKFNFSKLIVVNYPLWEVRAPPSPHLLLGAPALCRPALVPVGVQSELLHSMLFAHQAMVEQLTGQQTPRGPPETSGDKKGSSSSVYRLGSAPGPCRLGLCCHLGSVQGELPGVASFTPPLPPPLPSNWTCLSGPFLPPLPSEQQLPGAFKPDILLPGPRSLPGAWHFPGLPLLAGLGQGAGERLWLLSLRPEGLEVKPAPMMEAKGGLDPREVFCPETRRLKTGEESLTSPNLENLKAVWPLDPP
# How it was run: as §1
# ETS2 = biological target: T8, ETS2 (Homo sapiens, UniProt P15036 1-469); details: protein: recombinant; tags: N-terminal GST; dsDNA, one strand shown
# T8 sequence: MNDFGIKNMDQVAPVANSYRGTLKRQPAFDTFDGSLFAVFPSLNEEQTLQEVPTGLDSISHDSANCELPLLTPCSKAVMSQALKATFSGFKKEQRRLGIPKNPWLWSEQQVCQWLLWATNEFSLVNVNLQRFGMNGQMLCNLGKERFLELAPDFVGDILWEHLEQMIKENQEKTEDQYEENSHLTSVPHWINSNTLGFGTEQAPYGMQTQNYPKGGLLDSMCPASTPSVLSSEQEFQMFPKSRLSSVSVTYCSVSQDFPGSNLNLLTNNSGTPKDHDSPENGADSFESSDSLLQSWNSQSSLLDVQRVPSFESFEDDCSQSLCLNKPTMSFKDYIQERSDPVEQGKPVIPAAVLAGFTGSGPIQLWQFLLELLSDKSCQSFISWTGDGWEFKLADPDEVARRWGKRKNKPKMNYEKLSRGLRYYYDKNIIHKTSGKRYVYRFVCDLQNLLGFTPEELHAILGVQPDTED
# How it was run: as §1
# SPDEF = biological target: T9, SPDEF (Homo sapiens, UniProt O95238 1-335); details: protein: recombinant; tags: N-terminal GST; dsDNA, one strand shown
# T9 sequence: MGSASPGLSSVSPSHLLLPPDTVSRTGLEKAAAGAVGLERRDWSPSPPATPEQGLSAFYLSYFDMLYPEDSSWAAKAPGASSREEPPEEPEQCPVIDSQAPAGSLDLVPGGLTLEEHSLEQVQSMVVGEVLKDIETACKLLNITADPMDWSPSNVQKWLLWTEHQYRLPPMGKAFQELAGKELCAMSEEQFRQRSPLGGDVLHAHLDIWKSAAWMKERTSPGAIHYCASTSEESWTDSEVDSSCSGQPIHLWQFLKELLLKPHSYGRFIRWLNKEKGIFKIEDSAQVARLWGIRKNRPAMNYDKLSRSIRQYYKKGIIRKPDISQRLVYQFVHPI
# How it was run: as §1
# ETV7 = biological target: T10, ETV7 (Homo sapiens, UniProt Q9Y603 1-341); details: protein: recombinant; tags: N-terminal GST; dsDNA, one strand shown
# T10 sequence: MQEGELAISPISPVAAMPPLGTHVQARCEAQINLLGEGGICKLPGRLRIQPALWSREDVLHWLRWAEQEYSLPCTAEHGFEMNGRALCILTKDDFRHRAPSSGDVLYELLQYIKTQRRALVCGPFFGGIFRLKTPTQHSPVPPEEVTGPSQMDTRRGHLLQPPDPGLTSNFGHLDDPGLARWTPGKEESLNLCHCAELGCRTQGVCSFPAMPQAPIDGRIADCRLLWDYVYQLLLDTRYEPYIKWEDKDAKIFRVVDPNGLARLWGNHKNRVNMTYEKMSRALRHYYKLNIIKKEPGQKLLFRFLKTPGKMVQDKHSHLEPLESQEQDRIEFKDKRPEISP
# How it was run: as §1
# ELF5 = biological target: T11, ELF5 (Homo sapiens, UniProt Q9UKW6-2 1-255); details: protein: recombinant; tags: N-terminal GST; dsDNA, one strand shown
# T11 sequence: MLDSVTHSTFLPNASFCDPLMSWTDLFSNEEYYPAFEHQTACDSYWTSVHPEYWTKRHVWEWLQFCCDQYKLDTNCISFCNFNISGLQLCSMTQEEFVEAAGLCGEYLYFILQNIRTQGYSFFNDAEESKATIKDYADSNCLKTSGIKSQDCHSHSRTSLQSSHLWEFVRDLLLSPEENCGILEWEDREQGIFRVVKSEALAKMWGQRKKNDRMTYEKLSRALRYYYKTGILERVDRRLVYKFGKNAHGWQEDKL
# How it was run: as §1
# ETV3 = biological target: T12, ETV3 (Homo sapiens, UniProt P41162-2 1-143); details: protein: recombinant; tags: N-terminal GST; dsDNA, one strand shown
# T12 sequence: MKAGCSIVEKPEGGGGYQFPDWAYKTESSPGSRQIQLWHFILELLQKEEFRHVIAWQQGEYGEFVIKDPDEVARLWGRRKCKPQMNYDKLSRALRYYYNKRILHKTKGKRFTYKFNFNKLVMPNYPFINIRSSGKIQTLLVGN
# How it was run: as §1
# ETV6 = ETV6 (Homo sapiens, UniProt P41212 1-452); details: protein: recombinant; tags: N-terminal GST; dsDNA, one strand shown
# ETV6, sequence (P41212 whole entry): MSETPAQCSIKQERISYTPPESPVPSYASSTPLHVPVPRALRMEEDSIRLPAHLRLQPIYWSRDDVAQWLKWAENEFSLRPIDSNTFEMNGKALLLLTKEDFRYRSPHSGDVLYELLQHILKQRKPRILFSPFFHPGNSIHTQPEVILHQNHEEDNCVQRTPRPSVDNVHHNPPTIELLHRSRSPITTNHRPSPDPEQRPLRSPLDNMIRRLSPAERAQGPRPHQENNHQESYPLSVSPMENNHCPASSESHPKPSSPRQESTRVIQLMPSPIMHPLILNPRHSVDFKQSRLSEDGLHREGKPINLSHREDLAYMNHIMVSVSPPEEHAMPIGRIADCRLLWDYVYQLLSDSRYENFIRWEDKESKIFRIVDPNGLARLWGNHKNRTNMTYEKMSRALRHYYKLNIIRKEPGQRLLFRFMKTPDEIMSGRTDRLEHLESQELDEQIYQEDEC
# How it was run: as §1
sequence,measurement,setting,value
TGGCAT,binding signal,FEV,"1.3 fold enrichment (6-mer frequency, TF over GST control)"
same,binding signal,ETV5,"1.13 fold enrichment (6-mer frequency, TF over GST control)"
same,binding signal,HSF1,"1.26 fold enrichment (6-mer frequency, TF over GST control)"
same,binding signal,SPIC,"1.24 fold enrichment (6-mer frequency, TF over GST control)"
same,binding signal,ELF4,"1.18 fold enrichment (6-mer frequency, TF over GST control)"
same,binding signal,ELK4,"1.21 fold enrichment (6-mer frequency, TF over GST control)"
same,binding signal,ETV2,"1.37 fold enrichment (6-mer frequency, TF over GST control)"
same,binding signal,ELF3,"1.24 fold enrichment (6-mer frequency, TF over GST control)"
same,binding signal,CRX,"1.21 fold enrichment (6-mer frequency, TF over GST control)"
same,binding signal,ETV1,"1.18 fold enrichment (6-mer frequency, TF over GST control)"
same,binding signal,ERF,"1.11 fold enrichment (6-mer frequency, TF over GST control)"
same,binding signal,ETV3L,"1.1 fold enrichment (6-mer frequency, TF over GST control)"
same,binding signal,ETS2,"1.14 fold enrichment (6-mer frequency, TF over GST control)"
same,binding signal,SPDEF,"1.09 fold enrichment (6-mer frequency, TF over GST control)"
same,binding signal,ETV7,"1.1 fold enrichment (6-mer frequency, TF over GST control)"
same,binding signal,ELF5,"1.06 fold enrichment (6-mer frequency, TF over GST control)"
same,binding signal,ETV3,"1.23 fold enrichment (6-mer frequency, TF over GST control)"
same,binding signal,ETV6,"1.25 fold enrichment (6-mer frequency, TF over GST control)"

# — publication PMC7862700, “An all-to-all approach to the identification of sequence-specific readers for epigenetic DNA modifications on cytosine”
